Results filed as inconclusive are left out. Calls of active or inactive are those of the source. Unless noted, the rule behind the calls is not given here.

The record followed here is PubChem BioAssay (NCATS).

Experiment [1] can be described thus: qHTS Assay for Identifying Gametocytocidal Compounds (AID 743244; active = well fitted curve in the direction sought with a large enough effect; an effect the other way counts as inactive or inconclusive; note: potency is the fitted concentration of half-maximal effect;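 for max response: % is set by controls: 0 for no effect and ±100 for the full control effect; actives lower the fluorescent signal which means gametocytes are killed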). Conditions: P. falciparum 3D7 stage III-V gametocytes, alamarBlue, 72 h; max response: stronger effect = lower value. The method in brief:
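Fluorescence at Ex 525/Em 598 nm, recorded 24 h after alamarBlue addition, reports residual metabolic activity of 3D7 gametocytes (stages III–V) following 72 h compound exposure at 37 °C, 5% CO2.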
(Quantitative high-throughput screening tests each substance at several concentrations.)

The nature of experiment [2]: qHTS profiling for inhibitors of Plasmodium falciparum (3D7) proliferation (AID 743322).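 Note: infected erythrocytes exposed to compound for 72 h before lysis; 100% = DMSO vehicle wells and 0% = 0.29 µM artemisinin.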 To be noted: P. falciparum 3D7 proliferation; at 28.7 µM (top of the series) unless noted. The method in brief: (§1)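 Parasite DNA was quantified by SYBR Green I fluorescence (ex 485, em 535 nm) after overnight lysis in saponin/Triton buffer at room temperature. Cultures at 0.3% parasitemia and 2.5% hematocrit were first exposed to compound for 72 h at 37 C; signals were normalised to artemisinin (0.29 uM) and vehicle wells.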

Experiment [3] can be described thus: qHTS profiling for inhibitors of Plasmodium falciparum (DD2) proliferation (AID 743323). Conditions: lower = more inhibition; at 28.7 µM (top of the series) unless noted. The method in brief:
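Parasite DNA quantified by SYBR Green fluorescence (ex 485, em 535 nm) after saponin/Triton lysis and overnight dark incubation. Cultures: 0.3% parasitemia, 2.5% hematocrit, 72 h, 37 C; data scaled between DMSO and 0.29 uM artemisinin.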

Experiment [4] in a line: qHTS profiling of the MIPE4 collection as inhibitors of Plasmodium falciparum (3D7) proliferation (AID 743344).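 Note: scaled between DMSO vehicle wells and 0.29 µM artemisinin as full inhibition.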 Conditions: P. falciparum 3D7 in erythrocytes, SYBR Green DNA fluorescence, 72 h; at 28.5 µM (top of the series) unless noted. The method, boiled down:
as §1

Experiment [5] can be described thus: qHTS profiling of the MIPE4 collection as inhibitors of Plasmodium falciparum (DD2) proliferation (AID 743345). To be noted: P. falciparum Dd2 in erythrocytes, SYBR Green DNA, 72 h; at 28.5 µM (top of the series) unless noted. The method in brief: as §1
A short description of experiment [6]: qHTS profiling of the MIPE4 collection as inhibitors of Plasmodium falciparum (DD2) proliferation (Rep 2) (AID 743346). To be noted: P. falciparum Dd2 in erythrocytes, SYBR Green DNA, 72 h; at 28.5 µM (top of the series) unless noted. The method in brief: as §1
Experiment [7] can be described thus: qHTS profiling for inhibitors of Plasmodium falciparum (HB3) proliferation (AID 743324; active = well fitted curve in the direction sought with a large enough effect; an effect the other way counts as inactive or inconclusive;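 note: 100% = DMSO vehicle wells and 0% = artemisinin-treated control wells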). Conditions: Plasmodium falciparum HB3 blood-stage proliferation; at 28.7 µM (top of the series) unless noted. The method, boiled down: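 SYBR Green fluorescence (485 ex/535 em) of lysed cultures, incubated overnight at room temperature in the dark, quantifies parasite DNA. Infected erythrocytes at 0.3% parasitemia and 2.5% hematocrit were exposed 72 h; values normalized to DMSO and 0.29 uM artemisinin controls.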

A short description of experiment [8]: qHTS profiling of the MIPE4 collection as inhibitors of Plasmodium falciparum (HB3) proliferation (AID 743347).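 Note: plate controls were DMSO vehicle wells for no effect and artemisinin wells for full effect.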 To be noted: P. falciparum HB3 in erythrocytes, SYBR Green DNA, 72 h; at 28.5 µM (top of the series) unless noted. The method in brief: as §1

As to `COc1ccc2c3n(c(=NC(=O)c4cccnc4)nc2c1OC)CCN3`, in experiment [1], the max response is -25% (inactive). This compound returned a remaining parasite growth % (stronger effect = lower value) in experiment [2] of 0.12%. Further, the activity, percent of control in experiment [3] is 12.2%. The parasite growth, % of DMSO control in experiment [4] was determined as 5.7%. In addition, the parasite growth remaining, % of DMSO control (lower = more inhibition) in experiment [5] came to 10.1%. This compound displayed a parasite growth, % of control (lower = inhibition) in experiment [6] of 7.17%.
For the compound `COc1cccc2cc(-c3nc(C4CCC(C(=O)O)CC4)n4ncnc(N)c34)[nH]c12` (configuration not stated), the max response in experiment [1] is -10.8% (inactive). The compound further gave a remaining parasite growth % (stronger effect = lower value) in experiment [2] of 64.8%. In experiment [3], the activity, percent of control stood at 53.2%. This compound had a parasite growth, % of DMSO control in experiment [4] of 13.9%. In addition, the parasite growth remaining, % of DMSO control (lower = more inhibition) in experiment [5] is 16.6%. Moreover, in experiment [6], the parasite growth, % of control (lower = inhibition) is 28.6%.
Take `CCCCCCCc1ccc(CCc2cccc(O)c2C(=O)O)cc1`: the max response in experiment [1] was 25.6% (inactive). For the same compound, in experiment [2], the remaining parasite growth % (stronger effect = lower value) turned out to be 93%. In experiment [3], the activity, percent of control worked out at 88.3%. For the same compound, the remaining proliferation (% of control), lower = more inhibition in experiment [7] worked out at 58.6%. The compound further yielded a parasite growth, % of DMSO control in experiment [4] of 68.8%. Also, the parasite growth remaining, % of DMSO control (lower = more inhibition) in experiment [5] turned out to be 99.9%. Also, the parasite growth, % of control (lower = inhibition) in experiment [6] turned out to be 66.9%. Further, the growth, % of control in experiment [8] amounted to 81.6%.
`CCn1c(-c2nonc2N)nc2c(C#CC(C)(C)O)ncc(OC[C@H]3CCCNC3)c21`: the Potency in experiment [1] is 23.5 µM (active). Besides, the remaining parasite growth % (stronger effect = lower value) in experiment [2] was 5.66%. The compound further came in with an activity, percent of control in experiment [3] of 2.74%. The parasite growth, % of DMSO control in experiment [4] came to 5.72%. The parasite growth remaining, % of DMSO control (lower = more inhibition) in experiment [5] is 11.8%. Moreover, the parasite growth, % of control (lower = inhibition) in experiment [6] was found to be 13.9%. In experiment [8], this compound yielded a growth, % of control of 3.2%.
Regarding `OCCn1cc(-c2cnc3nnn(Cc4ccc5ncccc5c4)c3n2)cn1`, the Potency in experiment [1] is 29.6 µM (active). Further, the remaining parasite growth % (stronger effect = lower value) in experiment [2] is 81.8%. The activity, percent of control in experiment [3] amounted to 86.8%. In experiment [7], this compound displayed a remaining proliferation (% of control), lower = more inhibition of 64.7%. Further, the parasite growth, % of DMSO control in experiment [4] is 56.6%. Besides, the parasite growth remaining, % of DMSO control (lower = more inhibition) in experiment [5] was found to be 94.4%. In addition, in experiment [6], the parasite growth, % of control (lower = inhibition) is 56.8%. For the same compound, the growth, % of control in experiment [8] was 47.5%.
`O=C(Nc1cccnc1)N1CCC(Cc2cccc(Oc3ccc(C(F)(F)F)cn3)c2)CC1`: the max response in experiment [1] was -7.98% (inactive). Moreover, in experiment [2], the remaining parasite growth % (stronger effect = lower value) is 8.79%. The compound further registered an activity, percent of control in experiment [3] of 24.9%. For the same compound, the parasite growth, % of DMSO control in experiment [4] worked out at 14.7%. The compound also came in with a parasite growth remaining, % of DMSO control (lower = more inhibition) in experiment [5] of 52.2%. Moreover, the parasite growth, % of control (lower = inhibition) in experiment [6] amounted to 21%.
Take `COc1ccccc1-c1cccc(-c2c(O)c3cc(C#N)c(Cl)cc3[nH]c2=O)c1`: in experiment [1], the max response was 99.8% (inactive). In experiment [2], the remaining parasite growth % (stronger effect = lower value) came out at 97.4%. Besides, the activity, percent of control in experiment [3] was found to be 76%. The same compound gave a remaining proliferation (% of control), lower = more inhibition in experiment [7] of 74.9%. The parasite growth, % of DMSO control in experiment [4] is 37.5% [at 57.5 µM]. Also, in experiment [5], the parasite growth remaining, % of DMSO control (lower = more inhibition) was found to be 84.4% [at 57.5 µM]. Besides, in experiment [6], the parasite growth, % of control (lower = inhibition) came to 32.5% [at 57.5 µM]. This compound yielded a growth, % of control in experiment [8] of 14.1% [at 57.5 µM].
Take `c1ccc(-c2nn3c(c2-c2ccnc4cc(OCCN5CCOCC5)ccc24)CCC3)nc1`: the max response in experiment [1] was -4.63% (inactive). Further, in experiment [2], the remaining parasite growth % (stronger effect = lower value) came to 81.9%. Further, the activity, percent of control in experiment [3] was 81.5%. This compound registered a remaining proliferation (% of control), lower = more inhibition in experiment [7] of 50.9%. For the same compound, the parasite growth, % of DMSO control in experiment [4] amounted to 25.6%. Also, the parasite growth remaining, % of DMSO control (lower = more inhibition) in experiment [5] came to 50.6%. This compound had a parasite growth, % of control (lower = inhibition) in experiment [6] of 58.7%. The same compound displayed a growth, % of control in experiment [8] of 17.9%.
For the compound `Cc1ccnc(NS(=O)(=O)c2ccc(NC(=O)Nc3ccc(S(=O)(=O)Nc4nccc(C)n4)cc3)cc2)n1`, in experiment [1], the max response was -10.8% (inactive). Moreover, the remaining parasite growth % (stronger effect = lower value) in experiment [2] turned out to be 12%. The compound also returned an activity, percent of control in experiment [3] of 27.4%. The remaining proliferation (% of control), lower = more inhibition in experiment [7] was determined as 3.95%. This compound also showed a parasite growth, % of DMSO control in experiment [4] of 15.7%. For the same compound, the parasite growth remaining, % of DMSO control (lower = more inhibition) in experiment [5] amounted to 70.2%. In experiment [6], this compound registered a parasite growth, % of control (lower = inhibition) of 26.2%. The growth, % of control in experiment [8] stood at 9.87%.
In the case of `Cc1ccc(NC(=O)c2cccc(C(C)(C)C#N)c2)cc1Nc1ccc2ncn(C)c(=O)c2c1`, the max response in experiment [1] was -12.3% (inactive). For the same compound, in experiment [2], the remaining parasite growth % (stronger effect = lower value) was found to be 34.8%. In addition, in experiment [3], the activity, percent of control came out at 49.3%. The compound also came in with a parasite growth, % of DMSO control in experiment [4] of 17.3%. Besides, the parasite growth remaining, % of DMSO control (lower = more inhibition) in experiment [5] amounted to 39.9%. Besides, the parasite growth, % of control (lower = inhibition) in experiment [6] turned out to be 51%. The compound also displayed a growth, % of control in experiment [8] of 16.2%.
